CHX counter: Cycloheximide Counterscreen for Small Molecule Inhibitors of Shiga Toxin; cell reporter, cycloheximide protein synthesis inhibition counterscreen; max response, %; 300,000 tested, 12% active; AID 2314, 2010; in the data active = max response mostly above about 13%, no sharp cut-off; inactive = mostly below about 14%; also: read at 38.3 µM for the half of the compounds with a filed dose
RE007 growth inh: qHTS Assay for Inhibitors of the HIV-1 protein Vpr | S. pombe RE007 Vpr strain, BacTiter-Glo ATP luminescence, 24 h | Potency, µM (doses to about 92.2 µM), hits mostly inhibitors | 360,000 tested, 0.21% active | AID 651644, 2012; active = well fitted falling curve with a large enough effect; inconclusive = small, poorly fitted or top-dose-only effect; inactive = no such curve, though single readings can be large or run the other way; also: nearly all actives have a fitted effect of over 50% in size
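Fission yeast RE007 carrying one integrated HIV-1 vpr copy, seeded at OD 0.01 in PMG+AL medium with 23 nL pinned compound. Grown 24 h at 30 degrees; viability read by BacTiter-Glo luminescence after 5 min.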
FBPA Giardia inh: qHTS Assay for Inhibitors of Fructose-1,6-bisphosphate Aldolase from Giardia Lamblia | Potency, µM (titrated, usually from 59.6 µM), most hits filed as inhibitors | purified Giardia FBPA | AID 2451, 2010 | 290,000 tested, 0.71% active | A8B2U2; also: nearly all actives have a fitted effect of over 55% in size
Target sequence (A8B2U2 whole entry, looked up): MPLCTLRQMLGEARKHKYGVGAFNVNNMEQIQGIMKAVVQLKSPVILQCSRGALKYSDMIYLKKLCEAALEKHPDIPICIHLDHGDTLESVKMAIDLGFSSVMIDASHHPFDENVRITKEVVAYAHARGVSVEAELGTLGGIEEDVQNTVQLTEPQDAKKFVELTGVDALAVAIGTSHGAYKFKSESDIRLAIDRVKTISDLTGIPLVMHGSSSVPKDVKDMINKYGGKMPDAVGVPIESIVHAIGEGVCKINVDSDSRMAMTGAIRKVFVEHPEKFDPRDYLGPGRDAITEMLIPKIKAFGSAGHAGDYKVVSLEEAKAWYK
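40 nM FBPA preincubated 10 min at RT with compound (up to 57.5 uM final), then substrate plus GAPDH/TPI/NAD/arsenate coupling and diaphorase/resazurin added. Fluorescence read after 20 min at RT, 525/598 nm.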
LmPK inh: qHTS Assay for Inhibitors of Leishmania Mexicana Pyruvate Kinase (LmPK). Q27686. purified LmPK, Kinase-Glo ATP luminescence, 1 h. Potency, µM (series often up to 57.5 µM), usual class: inhibitors. 290,000 tested, 0.37% active
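Pyruvate kinase activity monitored as ATP production (luciferase luminescence). Conditions: 0.1 nM enzyme, 0.5 mM PEP, 0.1 mM ADP, 1 h, RT; normalized against uninhibited and no-enzyme wells.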
Shiga inhibitor: A qHTS for Small Molecule Inhibitors of Shiga Toxin; Vero cells, Shiga toxin protein synthesis inhibition reporter; inhibition, % at 38.7 µM; 290,000 tested, 9.2% active; AID 2315, 2010; in the data active = inhibition mostly above about 28%, no sharp cut-off; inactive = mostly below about 43%
TbPYK inhibitor: qHTS of Trypanosoma Brucei Inhibitors; TbPYK enzyme, Kinase-Glo Plus ATP luminescence, 45 min; Potency, µM (series often up to 76.8 µM), hits mostly inhibitors; AID 624173, 2012; 410,000 tested, 0.12% active; pyruvate kinase (Trypanosoma brucei), Q57TT1; also: nearly all actives have a fitted effect of over 50% in size
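Readout: single end-point luminescence (Kinase-Glo Plus, 10 min). Reaction conditions were TbPYK/substrate plus 130 uM ADP, 45 min at RT, pH 7.2 TEA buffer. No-enzyme wells served as controls, and data were normalized before concentration-response fitting.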
Hits are given with their value. This excerpt belongs to a sample that is enriched for hits. Unless noted, calls follow the shape of the dose curve; as a rule, active = well fitted curve in the direction sought with a large enough effect; inconclusive = small, poorly fitted or top-dose-only effect, or another doubt; inactive = no such curve, though single readings can be large; an effect the other way counts as inactive or inconclusive.

What do the screens show for `COc1ccccc1-n1c(CNC(=O)c2cccc([N+](=O)[O-])c2C)n[nH]c1=S`?
CHX counter: inactive; RE007 growth inh: inactive; FBPA Giardia inh: inactive; LmPK inh: inactive; Shiga inhibitor: inactive; TbPYK inhibitor: 7.94µM

Results for CC(C)(Oc1ccc(C2CCCc3ccccc32)cc1)C(=O)O (stereo unspecified) ?
TbPYK inhibitor: inactive

What do the screens show for `CCn1c(SCC(=O)c2ccccc2)nnc1-c1cccnc1`?
CHX counter: 44; RE007 growth inh: inactive; FBPA Giardia inh: inactive; LmPK inh: inactive; Shiga inhibitor: inactive; TbPYK inhibitor: inactive

How did Nc1sc(-c2ccccc2)cc1C(=O)N/N=C/c1ccc(Cl)cc1 do in these assays?
CHX counter: inactive; RE007 growth inh: inactive; FBPA Giardia inh: inactive; LmPK inh: inactive; Shiga inhibitor: 34; TbPYK inhibitor: inactive

How did CCC1CCCCN1C(=O)CSc1nnc(-c2cccc(Cl)c2)o1 (stereo unspecified) do in these assays?
CHX counter: 28.5; RE007 growth inh: inactive; FBPA Giardia inh: inactive; LmPK inh: inactive; Shiga inhibitor: 98.2; TbPYK inhibitor: inactive

How did COc1cc(OC)cc(C(=O)NCC(=O)Nc2ccc(OC)c(Cl)c2)c1 do in these assays?
CHX counter: inactive; RE007 growth inh: inactive; FBPA Giardia inh: inactive; LmPK inh: inactive; Shiga inhibitor: inactive; TbPYK inhibitor: inactive

What do the screens show for `O=C(Oc1cccc2c(O)cccc12)c1ccco1`?
RE007 growth inh: inactive; TbPYK inhibitor: inactive

Results for CSc1cccc(NC(=O)CSc2ncccc2C(=O)Oc2cccc([N+](=O)[O-])c2)c1 ?
CHX counter: 17; RE007 growth inh: inactive; FBPA Giardia inh: inactive; LmPK inh: inactive; Shiga inhibitor: inactive; TbPYK inhibitor: inactive

What do the screens show for `COc1ccccc1CN1CC(C(=O)NCc2nccn2C)CCC1=O` (stereo unspecified)?
CHX counter: inactive; RE007 growth inh: inactive; LmPK inh: inactive; Shiga inhibitor: inactive; TbPYK inhibitor: inactive

How did O=C(O)CCc1c(C(=O)O)[nH]c2cc(Cl)cc(Cl)c12 do in these assays?
CHX counter: inactive; FBPA Giardia inh: inactive; Shiga inhibitor: inactive

Results for O=C(O)Cc1csc(Nc2cccc(Cl)c2)n1 ?
CHX counter: 16; FBPA Giardia inh: inactive; LmPK inh: inactive; Shiga inhibitor: inactive; TbPYK inhibitor: inconclusive

What do the screens show for `COC(=O)c1cccc(NC(=O)/C=C/c2cccc([N+](=O)[O-])c2)c1`?
CHX counter: 15; RE007 growth inh: inactive; FBPA Giardia inh: inactive; LmPK inh: inactive; Shiga inhibitor: inactive; TbPYK inhibitor: inactive

What do the screens show for `Cc1ccc(S(=O)(=O)c2cn(Cc3ccccc3)c3cc(N4CCCC4)c(F)cc3c2=O)cc1C`?
TbPYK inhibitor: inactive

What do the screens show for `COc1cc(/C=N/Nc2nc(N3CCCCC3)nc(N3CCCCC3)n2)ccc1OC(=O)c1ccco1`?
CHX counter: inactive; FBPA Giardia inh: inactive; LmPK inh: inactive; Shiga inhibitor: inactive

Results for O=C(O)CSc1cc(NS(=O)(=O)c2ccc(Br)cc2)c2ccccc2c1O ?
CHX counter: inactive; RE007 growth inh: inactive; FBPA Giardia inh: 7.1µM; LmPK inh: 3.5µM; Shiga inhibitor: inactive; TbPYK inhibitor: inconclusive

Results for O=C(Nc1ccc(F)cc1Cl)C1CCN(c2ncnc3c2nc2n3CCCCC2)CC1 ?
TbPYK inhibitor: inactive

How did O=C(Cn1cc(C(=O)c2ccccc2)c2ccccc21)NCc1ccco1 do in these assays?
CHX counter: 78; RE007 growth inh: inactive; FBPA Giardia inh: inactive; LmPK inh: inactive; Shiga inhibitor: inactive; TbPYK inhibitor: inactive

Results for CCc1nc2c(OCc3ccc(F)c(F)c3)cccn2c1N(C)C(=O)c1ccncc1 ?
RE007 growth inh: inactive; TbPYK inhibitor: inactive

How did O=C(N/C(=C/c1ccc(Cl)cc1)c1nc2ccccc2[nH]1)c1ccco1 do in these assays?
CHX counter: inactive; RE007 growth inh: inactive; FBPA Giardia inh: inactive; LmPK inh: inactive; Shiga inhibitor: inactive; TbPYK inhibitor: inactive

Results for CC(C)c1ccc(/C=N/Nc2ccc(C(=O)O)cc2)cc1 ?
CHX counter: inactive; RE007 growth inh: inactive; FBPA Giardia inh: inactive; LmPK inh: inactive; Shiga inhibitor: inactive; TbPYK inhibitor: inactive
